The values that follow come from PubChem BioAssay AID1918969 (ICCB-Longwood Screening Facility, Harvard Medical School, 2023).

The structures appear in SMILES notation. Values joined by “and” are separate entries in the source; they are usually repeats but may differ in a detail not shown here. Identical values can stand only once. Screen size: about 190,000 compounds; about 280 (0.15%) were called active. No stated cut-off is given here; in the data, active means inhibition above about 27% (passing the limit was not always enough); inactive means the rest. Many of the other results were omitted from the sample, so actives are more common in it than they were.

The test relates to HCMV UL50-UL53 nuclear egress complex (human cytomegalovirus). The test can be described thus: HCMV nuclear egress complex disruptors – biochemical, HTRF (AID 1918969). Particulars: HTRF UL50-UL53 interaction, normalized percent inhibition; hits give high values; concentration not given here.
`CC1(C)CC(NCCNC2=CC(=C(C#N)C#N)CC(C)(C)C2)=CC(=C(C#N)C#N)C1`: the inhibition was -0.1% (inactive). As for `Cc1ccc(CNC(=O)c2ccc(-n3nnc4cccnc43)cc2)cc1`, the inhibition is -21.8% (inactive). Regarding `CCc1nc(-c2cc(S(=O)(=O)N3CCCC(C(=O)Nc4ccc(C)c(F)c4)C3)c(C)s2)no1` (stereo not drawn), the inhibition was -9.2% (inactive). On to `CC(C(=O)Nc1ccc(S(=O)(=O)N2CCCC2)cc1)N(C)Cc1ccc(F)cc1` (stereo not drawn), for which the inhibition is -5% (inactive). In the case of `Cc1ccc(NC(=O)Cn2cnc3ccc(S(=O)(=O)N4CCC(C)CC4)cc3c2=O)cc1F`, the inhibition is -4.6% (inactive). For `Cc1ccc(-n2ccnc(NCCc3ccccc3)c2=O)cc1`, the inhibition is -0.4% (inactive).

Turning to `O=c1c(-c2nnc3c(Cl)nc4ccccc4n23)coc2ccccc12`, the inhibition is -9.1% (inactive). On to `O=C(NCc1cc2ccccc2s1)c1ccc(N2CCOCC2)nc1`, for which the inhibition was -4.6% (inactive). In the case of `Cc1ccc(S(=O)(=O)N(C)CC(=O)OCc2nc3ccccc3s2)cc1` it was -25.9% (inactive). Regarding `Nc1nnc2c([nH]c3ccccc32)c1-c1ccccc1`, the inhibition is -61.1% (inactive). The value for `C#CCN1C(=O)C(c2c(-c3ccc(Cl)cc3)[nH]c3c2c(=O)n(C)c(=O)n3C)c2ccccc21` (stereo not drawn) was -14.2% (inactive); that for `Cn1c2c(c3cc(C4CCCCC4)ccc31)CCCCC2=O` was 1.4% (inactive); that for `CCn1c(=O)c(=O)n(CC)c2cc(N3CCCCC3)c(NC(=O)c3ccc(Cl)cc3)cc21` was 62.9% (active). For `O=C(NC1CCCC1)c1cc(-c2ccccc2)on1`, the inhibition is -1.9% (inactive).

`CC1=C(C(=O)OC2CCCC2)C(c2coc3ccc(C)cc3c2=O)C2=C(CC(c3ccco3)CC2=O)N1` (stereo not drawn): the inhibition was -3.1% (inactive). As for `CCOC(=O)C1C(=O)CC(=O)C(C(=O)OCC)C1c1ccccc1` (stereo not drawn), the inhibition was -6.9% (inactive). On to `Cc1n[nH]c(C)c1Cc1ccc(N)cc1`, for which the inhibition is -0.1% (inactive).

With `Cc1ccc(N2C(=O)/C(=C/c3ccc(OCC(=O)O)c(Br)c3)C(=O)NC2=S)cc1`, the inhibition was -28.5% (inactive).

On to `CC(Nc1nc(N2CCCC2)nc2ccccc12)c1ccccc1` (stereo not drawn), for which the inhibition is 38.8% (inactive) and -22.4% (inactive). For the compound `O=S(=O)(NCCc1ccccn1)c1cc(Cl)cc(Cl)c1O`, the inhibition is -28.9% (inactive). On to `CCN(CC)c1ccc2cc(-c3csc(-c4nc(-c5cc6ccc(N(CC)CC)cc6oc5=O)cs4)n3)c(=O)oc2c1`, for which the inhibition is -0.5% (inactive). For `CC(C)CCNC(=O)C1(C)Cn2c(cc3ccccc32)C(=O)N1C1CC1` (stereo not drawn), the inhibition is -9.6% (inactive). As for `Cc1c(C(F)(F)F)nc(-c2ccc(CN(C)C)cc2)[nH]c1=O`, the inhibition is -18.3% (inactive). In the case of `CCN1C(=O)c2cccc3c(S(=O)(=O)Nc4cccc(C)n4)ccc1c23` it was -9% (inactive); in that of `COc1ccccc1-c1nnc(SCC(=O)Nc2cccc3nsnc23)n1-c1ccccc1`, -31.2% (inactive); in that of `CN(C(=O)CSc1nc(-c2ccccc2)cc(-c2ccco2)c1C#N)c1ccccc1`, -15.3% (inactive). Turning to `COc1ccc(C2CC(=O)C3=C(C2)NC(C)=C(C(=O)Nc2ccc(C)cc2)C3c2ccccc2)cc1OC` (stereo not drawn), the inhibition is -11.7% (inactive).

Consider `O=C(OCc1nc2ccccc2s1)c1coc2ccccc2c1=O`, for which the inhibition was 54.6% (active).

`COc1ccc(OC)c(NC(=O)Cn2cnc3c2c(=O)n(C)c(=O)n3C)c1`: the inhibition is -4.9% (inactive). As for `CCOC(=O)/C(C#N)=C/Nc1ccccc1`, the inhibition was -4.4% (inactive). Consider `COC(=O)c1sccc1NC(=O)Cn1c(=O)nc(-c2ccccc2F)c2cc(Cl)ccc21`, for which the inhibition is -19.3% (inactive). In the case of `CCOC(=O)C(C(=O)c1ccccc1)C1(O)C(=O)c2ccccc2C1=O` (stereo not drawn) it was 94.1% (active); in that of `Cc1cc(C)cc(NC2=NS(=O)(=O)c3ccccc32)c1`, 7.9% (inactive). Take `CC1(C)CC(=O)C2=C(C1)N(Cc1ccco1)C(=O)C2(NC(=O)c1cccs1)C(F)(F)F` (stereo not drawn): the inhibition is -5.4% (inactive).

Consider `CCOc1ccc(N2C(=O)N(CC(=O)N3CCCCC3C)c3ccccc3S2(=O)=O)cc1` (stereo not drawn), for which the inhibition is -6.7% (inactive). For the compound `CCc1nc(-c2cc(S(=O)(=O)N3CCC(C(=O)Nc4cccc(OC)c4)CC3)c(C)s2)no1`, the inhibition is -7.1% (inactive). Regarding `S=C(c1ccncc1)N1CCOCC1`, the inhibition is -13.4% (inactive). In the case of `Cc1ccc(C)c(NC(=O)Cc2coc3ccc(C)cc23)c1` it was -31.3% (inactive); in that of `CCOC(=O)c1ccc(N=C2SC(C(=O)Nc3ccc(C)cc3C)CC(=O)N2C)cc1` (stereo not drawn), -8.2% (inactive); in that of `Cc1cc(C)cc(-n2c(CCC(=O)O)ccc2-c2cccs2)c1`, -19.7% (inactive). For `CCN(CC)c1nc(-c2ccccc2O)nc2ccccc12`, the inhibition was -4.1% (inactive). The value for `Cc1ccc(S(=O)(=O)N/N=C2/CSCC2NC(=O)c2ccccc2)cc1` (stereo not drawn) was -22.7% (inactive). For the compound `CCc1ccccc1N1CC(c2nc3ccccc3n2CCCCOc2ccccc2)CC1=O` (stereo not drawn), the inhibition was 74.6% (active). In the case of `COC(=O)c1cc(S(=O)(=O)N2CCc3ccccc3C2)c[nH]1`, the inhibition was -4.8% (inactive). For `Cc1ccc(S(=O)(=O)C2(C(=O)N3CCc4ccccc43)CC2)cc1`, the inhibition is 1% (inactive). The value for `COCC(=O)Nc1nc2nc(-c3ccccc3)cc(=O)n2[nH]1` was -6.9% (inactive); that for `CC1CCN(S(=O)(=O)c2ccc3ncn(CC(=O)N4CCCCC4C)c(=O)c3c2)CC1` (stereo not drawn) was 3.7% (inactive). The value for `CNC(=O)COC(=O)c1ccc(Br)o1` was -3.2% (inactive); that for `C=CCn1c(=O)c(C(=O)NCc2ccc3c(c2)OCO3)c(O)c2ccccc21` was -23.4% (inactive). Take `NCC(c1ccccc1)N1CCCC1` (stereo not drawn): the inhibition was -3.2% (inactive). In the case of `COc1ccc(OC)c(NC(=O)c2cc3c([nH]c2=O)CC(C)(C)CC3=O)c1` it was 3.5% (inactive); in that of `Cc1noc(C)c1COc1ccc(C(=O)OCC(=O)Nc2sc3c(c2C(N)=O)CCC3)cc1`, 13.2% (inactive). As to `CC12CCOC1N(c1ccccc1)c1ccccc12` (stereo not drawn), the inhibition is -18.7% (inactive). For the compound `COc1nc(N)c(C#N)c(-c2ccccc2)c1C#N`, the inhibition is 5.4% (inactive). In the case of `CCOC(=O)c1noc2ncnc(N(CC)c3ccccc3)c12` it was -26.1% (inactive); in that of `Cn1cc(CCC(=O)NC2CC2)c2ccccc21`, 0.4% (inactive); in that of `Cc1noc(C)c1C(=O)c1c(C)[nH]n(-c2ccccc2)c1=O`, -25.3% (inactive). With `COc1cc(=O)[nH]c(SC(C)C(=O)Nc2ccccc2)n1` (stereo not drawn), the inhibition is -5.6% (inactive).

Regarding `Cc1cc(C)c(C(N)=O)c(=O)[nH]1`, the inhibition was -10.3% (inactive). For the compound `CCc1nn(CC(=O)NCC2CCCO2)c(=O)c2cc3ccccc3n12` (stereo not drawn), the inhibition was -52.3% (inactive). Take `COc1cc(-c2noc(-c3ccccc3)n2)ccc1OCC(=O)Nc1ccc(F)cc1`: the inhibition was -31.7% (inactive). Consider `Cc1ccc(C)c2c1NC(c1ccc(Br)cc1)C1CC=CC21` (stereo not drawn), for which the inhibition was -3.3% (inactive). The value for `CC(=O)N1c2ccc(S(=O)(=O)N3CCN(c4nc5ccccc5n5cccc45)CC3)cc2CC1C` (stereo not drawn) was -16.8% (inactive); that for `Cc1cc(NC(=O)c2ccc(N(C)C)cc2)no1` was 1.2% (inactive). With `C#CCn1c(O)c(N=NC(=O)c2cc(OC)c(OC)c(OC)c2)c2ccccc21`, the inhibition was -43.6% (inactive).

With `Cc1c(C(=O)O)sc2ncnc(N3CCN(c4ccccn4)CC3)c12`, the inhibition was -8.6% (inactive). Turning to `COc1cc(C=C2C(=O)NC(=O)NC2=O)ccc1OCCOc1ccc([N+](=O)[O-])cc1`, the inhibition is 1.5% (inactive). In the case of `O=C(NCN1CCN(CNC(=O)c2ccccc2)CC1)c1ccccc1` it was -42.2% (inactive); in that of `O=C(COc1ccc(-c2nc(-c3ccccc3)no2)cc1)N1CCCC1`, -28.2% (inactive). Take `O=C(COC(=O)Cc1ccc(F)cc1)Nc1ccccc1`: the inhibition is 1.8% (inactive). With `Cn1c(CCc2ccc(NC(=O)CN3C(=O)COc4ccccc43)cc2)nc2ccccc21`, the inhibition was -5.5% (inactive). As to `CC1=NOC(=O)C1C(c1cccc(Br)c1)c1c(C)[nH]n(-c2ccccc2)c1=O` (stereo not drawn), the inhibition is 59.5% (active). Take `CCOC(=O)c1sc2cccc(F)c2c1S(=O)(=O)N1CC=C(c2ccccc2)CC1`: the inhibition was 6.4% (inactive).

Take `COc1ccc(C2CC2/C(C)=N/O)cc1` (stereo not drawn): the inhibition is -8.3% (inactive). Take `O=C1c2ccccc2C(=O)C1c1ccccc1F`: the inhibition is -3.9% (inactive). Regarding `Cn1c(CNC(=O)OC(C)(C)C)nnc1SCc1c(F)cccc1Cl`, the inhibition was -17% (inactive). As for `CCOC(=O)c1cc(Nc2cc(OCC)ccc2OCC)c2cc(C)ccc2n1`, the inhibition was -15.8% (inactive). The value for `CCOc1ccc(NC(=O)CS(=O)(=O)c2cccc3nsnc23)cc1` was -37.5% (inactive). In the case of `CNc1nc(OC)nc(N(C)C)n1`, the inhibition was 11.3% (inactive). On to `Cn1c(=O)n(C)c2cc(N3CCOCC3)c(NS(=O)(=O)c3ccc4c(c3)CCCC4)cc21`, for which the inhibition is -20% (inactive). With `CC1(C)Cc2cccc(Oc3ncnc4sccc34)c2O1`, the inhibition was -13% (inactive).

As for `O=C(CN1C(=O)c2ccccc2C1=O)Nc1ccc2c(c1)CCC(=O)N2`, the inhibition was -46% (inactive). The value for `COc1ccc(C(=O)CSc2nc3nc[nH]c3c(=O)[nH]2)cc1` was -13.4% (inactive); that for `O=C(NC1CCCCC1)c1ccc(-n2ccc3ccccc32)s1` was 37.9% (active). `OC(Cc1nc2ccccc2o1)c1ccccc1` (stereo not drawn): the inhibition is -3.6% (inactive). Turning to `CCCCCCCCCCCCCCCC(=O)O[C@@H]1[C@@H](O)[C@@H](O)C([C@H](NC(=O)[C@@H]2C[C@@H](CCC)CN2C)[C@H](C)Cl)O[C@@H]1SC` (stereo partly drawn), the inhibition was -4.7% (inactive). Regarding `Cc1c2cnn(CC(=O)NCc3ccco3)c(=O)c2c(C)n1Cc1ccccc1`, the inhibition is -1.5% (inactive).

Consider `NS(=O)(=O)c1ccc(NC(=O)c2cc(-c3ccc4c(c3)OCO4)nc3ccccc23)cc1`, for which the inhibition is -4.6% (inactive).

Turning to `CC(C)Nc1nc(-c2ccccc2O)nc2ccccc12`, the inhibition was 54.6% (active). Consider `CCOC(=O)c1c(NC(=O)Cc2ccccc2)sc(C(=O)Nc2cccc(C(F)(F)F)c2)c1C`, for which the inhibition is 8.1% (inactive). Take `COc1cccc(NC(=O)c2c(-c3cccnc3)noc2C)c1`: the inhibition was -15.4% (inactive). On to `CCOC(=O)C1(c2ccccc2)CCCN1C(=O)CN1C(=O)c2ccccc2C1=O` (stereo not drawn), for which the inhibition was -40.9% (inactive). Consider `COC(=O)c1sccc1NC(=O)c1cc(=O)n2c(nc3cc(C)c(C)cc32)s1`, for which the inhibition is -30.2% (inactive).
